Drawing on PubChem BioAssay (EPA / NIEHS), this text covers outcome and AC50 for seven compounds.

Test [1] is described as follows: CCTE_Shafer_MEA_dev_per_burst_interspike_interval: CCTE's Neural Network Formation Assay for Burst Interspike Interval, Shafer Lab (AID 2284044).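 Also: mean spike spacing inside bursts as AUC over recordings on days 5 7 9 12.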 Summed up: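 Primary rat cortical neurons on 48-well MEA plates, exposed from day 0 through day 12, treatment renewed at DIV 5 and 9. Within-burst interspike interval recorded days 5, 7, 9, 12, well-averaged, summarised as AUC; negative fit versus DMSO.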

Test [2] in a line: CCTE_Shafer_MEA_dev_burst_duration_mean: CCTE's Neural Network Formation Assay for Mean Burst Duration, Shafer Lab (AID 2284045). The procedure, abridged: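 Read-out: average first-to-last-spike interval within single-electrode bursts, averaged over bursting electrodes per well, then summarised as area under the curve across days 5, 7, 9 and 12. Developing rat cortical networks were exposed from day 0.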

Test [3] can be described thus: CCTE_Shafer_MEA_dev_inter_network_spike_interval_mean: CCTE's Neural Network Formation Assay for Mean Inter-network Spike Interval, Shafer Lab (AID 2284047). The procedure, abridged: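 Rat cortical cultures, 1.5 x 10^5 cells/well on 48-well MEA plates; continuous exposure days 0–12, medium and compound refreshed DIV 5, 9. Mean time between consecutive network-spike peaks; AUC across DIV 5/7/9/12; DMSO baseline, negative fitting direction.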

Test [4] can be described thus: CCTE_Shafer_MEA_dev_network_spike_number: CCTE's Neural Network Formation Assay for Number of Network Spikes, Shafer Lab (AID 2284048).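 Also: synchronized bursts across electrodes counted on days 5 7 9 12 and integrated as AUC.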 The procedure, abridged: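 Developing networks of primary rat cortical neurons are treated over 12 days starting at plating, with media and compound fully replaced on DIV 5 and 9. Network spike counts from four recording days are integrated as trapezoidal AUC.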

The nature of test [5]: CCTE_Shafer_MEA_dev_spike_duration_mean: CCTE's Neural Network Formation Assay for Mean Spike Duration, Shafer Lab (AID 2284051).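 As to AC50: potency for a decrease in mean network spike duration versus DMSO.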 Summed up: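 Readout is the average length of network spikes, clustered firing across electrodes, summed over DIV 5, 7, 9 and 12 as area under the curve. Neurons from rat cortex developed networks on MEA plates under continuous 12-day exposure.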

Test [6] can be described thus: CCTE_Shafer_MEA_dev_network_spike_duration_std: CCTE's Neural Network Formation Assay for Standard Deviation of Network Spike Duration, Shafer Lab (AID 2284052).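 Also: hits are decreases in network spike duration SD versus DMSO vehicle.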 Summed up: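 Read-out is the trapezoidal area-under-the-curve across recordings made on days 5, 7, 9 and 12, fitted in the negative direction against DMSO baseline. Neurons were primary rat cortical cells treated from day 0, with treatment renewed at each feed.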

A short description of test [7]: CCTE_Shafer_MEA_dev_per_network_spike_spike_percent: CCTE's Neural Network Formation Assay for Percent of Spikes in a Network Spike, Shafer Lab (AID 2284054). Summed up: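 Rat primary cortical cultures, 1.5 x 10^5 cells/well on MEA. Continuous compound exposure d0–12, medium/compound renewed DIV 5, 9. Network-spike spike % (0.05 s peak window), AUC over 4 recordings, DMSO baseline.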

Test [8] can be described thus: CCTE_Shafer_MEA_dev_LDH: CCTE's Lactate Dehydrogenase Assay for Cytotoxicity in the Neural Network Formation Assay, Shafer Lab (AID 2284068; active = hit-call score of the fitted dose curve at least 0.9, where 1 is the maximum;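 also: exposure for twelve days from plating with re-dosing on DIV 5 and 9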). Summed up:
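Cytotoxicity companion to network-formation recordings: rat cortical neurons received compound over 12 days of development, re-dosed at DIV 5 and 9 feeds. Viability was inferred from LDH enzyme activity relative to DMSO.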

Test [9] can be described thus: CCTE_Shafer_MEA_dev_AB: CCTE's Alamar Blue Assay for Cytotoxicity in the Neural Network Formation Assay, Shafer Lab (AID 2284083; active = hit-call score of the fitted dose curve at least 0.9, where 1 is the maximum;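 also: resazurin reduction fluorescence as viability of cultured neurons; twelve days of exposure from plating with re-dosing on DIV 5 and 9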). The procedure, abridged:
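Fluorescent resazurin reduction serves as the viability read-out, with DMSO as negative control and baseline. Cells were primary rat cortical neurons grown on MEA plates and dosed from day 0 to day 12, treatment renewed on DIV 5 and 9.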
(In general: The colour change of resazurin is a common sign of viable cells or microbes.)

Test [10] can be described thus: CCTE_Shafer_MEA_dev_mutual_information_norm: CCTE's Neural Network Formation Assay for Mutual Information Normalization, Shafer Lab (AID 2284091). Summed up:
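Developing rat cortical networks on 16-electrode MEA wells are treated throughout formation (DIV 0–12). Shared electrode information is recorded four times, converted to area-under-curve, and fitted for decreases against DMSO vehicle.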

Test [11] is described as follows: CCTE_Shafer_MEA_dev_correlation_coefficient_mean: CCTE's Neural Network Formation Assay for Mean Correlation Coefficient, Shafer Lab (AID 2284093).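 As to AC50: well mean pairwise spike train correlation integrated as AUC over recording days 5 to 12; potency fitted for loss of correlation relative to DMSO vehicle wells.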 The procedure, abridged: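 Read-out: well-mean correlation coefficient of spike trains between electrode pairs, collapsed over four recording days as trapezoidal area-under-the-curve. Developing rat cortical neuron networks grown on MEAs received test chemical continuously from plating.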

Test [12] is described as follows: CCTE_Shafer_MEA_dev_bursting_electrodes_number: CCTE's Neural Network Formation Assay for Number of Bursting Electrodes, Shafer Lab (AID 2284043; active = hit-call score of the fitted dose curve at least 0.9, where 1 is the maximum;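 as to AC50: potency is for loss of bursting electrodes relative to DMSO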). The procedure, abridged: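 Read-out is the per-well number of electrodes bursting at least once every 2 minutes, recorded on days 5, 7, 9 and 12 and collapsed by trapezoidal area under the curve. Cultures were primary rat cortical neurons on MEA plates, treated continuously from plating.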

The next test concerns DIO2 (gene 1734). Kind of test: CCTE_GLTED_hDIO2: CCTE's human Deiodinase 2 (DIO2) Inhibition Assay, Great Lakes Toxicology and Ecology Division (GLTED) Lab (AID 2284050; active = hit-call score of the fitted dose curve at least 0.9, where 1 is the maximum). The procedure, abridged: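 Cell-free human DIO2 enzyme was incubated with test chemical for 3 h; iodide liberated from substrate was then quantified by the Sandell-Kolthoff reaction (absorbance), run in triplicate. Loss of signal versus DMSO baseline indicated inhibition.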

In a further test the test system is DIO3 (gene 1735). In words: CCTE_GLTED_hDIO3: CCTE's human Deiodinase 3 (DIO3) Inhibition Assay, Great Lakes Toxicology and Ecology Division (GLTED) Lab (AID 2284055; active = hit-call score of the fitted dose curve at least 0.9, where 1 is the maximum;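 as to AC50: potency is for inhibition seen as loss of released iodide signal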). The procedure, abridged: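 Cell-free assay with human DIO3 enzyme produced by adenovirus expression; enzyme incubated with test chemical for 3 hours. Liberated iodide then measured by Sandell-Kolthoff absorbance; loss of signal versus DMSO baseline indicates inhibition, run in triplicate.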

The structures appear in SMILES notation. Records with an inconclusive call do not appear. The source made the active and inactive calls. The calls were made as follows, unless noted: active = hit-call score of the fitted dose curve at least 0.9, where 1 is the maximum; inactive = score below 0.9.

One may read the AC50 as the concentration giving half of the maximal activity seen.

For the compound `OCC(F)(F)C(F)(F)C(F)(F)C(F)F`, the compound was classed as inactive in [1], in [2], in [3], in test [4], in test [5] and in test [6]. The outcome in test [7], in test [8], in [9], in test [10] and in [11] was inactive.

`FC(F)(F)C(F)(F)C(F)(F)C(F)(F)C(F)(F)CCI`: the AC50 in test [12] was 0.822 µM (active); in test [5], 15 µM (active); in [8], 21.8 µM (active); in [9], 23.9 µM (active); in [11], 25.2 µM (active). Moreover, the result in test [1], in test [2], in test [3], in [4], in test [6] and in test [7] was inactive. Moreover, the outcome in [10] was inactive.

Turning to `O=C(O)C(F)(F)C(F)(F)C(F)F`, the outcome in [12], in [1], in test [2], in [3], in test [4] and in test [5] was inactive. The compound was classed as inactive in test [6], in test [7], in test [8], in test [10] and in test [11].

As to `O=C(O)C(F)(F)C(F)(F)C(F)(F)C(F)(F)C(F)(F)C(F)(F)C(F)(F)C(F)(F)C(F)(F)C(F)F`, the compound was called inactive in test [1], in test [2], in test [3], in test [4], in [5] and in test [6]. Also, the call in [7], in test [8], in test [9], in test [10] and in test [11] was inactive. Also, the AC50 is 59.3 µM (active) with DIO2 (gene 1734) and 138 µM (active) in the test with DIO3 (gene 1735).

Turning to `O=C(O)C(F)(F)C(F)(F)C(F)(F)F`, the outcome in test [12], in [1], in [2], in test [3], in test [4] and in test [5] was inactive. The outcome in test [6], in [7], in test [8], in test [10] and in [11] was inactive.

In the case of `NC(=O)C(F)(F)C(F)(F)C(F)(F)C(F)(F)F`, the compound was classed as inactive in [1], in [2], in test [3], in test [4], in test [5] and in test [6]. The compound was called inactive in test [7], in test [10] and in test [11].

`C=C(C)C(=O)OCC(F)(F)C(F)(F)C(F)(F)F`: the compound was classed as inactive in the test with DIO3 (gene 1735).
